# Assay outcomes from PubChem BioAssay.
# Only some compounds are listed: those with a hit (about 2% of all), similar ones and a draw of the others.
# Shn3 3UTR inh: reduction of Shn3 3'UTR firefly luciferase signal, primary screen, Schnurri-3 inhibitor project, cell-based, Clone20 osteoblasts, set 2 | Clone20 osteoblast Shn3 3'UTR firefly luciferase, 24 h | hit rate 0.52% among 360,000 | inhibition, % at 12.5 µM;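 active = mean inhibition of at least 75% with every replicate also reaching 75%; inconclusive = mean inhibition at least 75% but some replicate below; inactive = mean inhibition below 75%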
# LGR2 antag: inhibitors of bursicon-induced LGR2 CRE-luciferase signal, primary screen, cell-based, HEK293, CRE-luciferase reporter, bursicon stimulation; AID 720647, 2013; inhibition, % at 9.99 µM; bursicon-stimulated, 4 h; Drosophila bursicon receptor LGR2 (rickets); hit rate 0.35% among 380,000;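 active = drop in luminescence signal, shown as inhibition above about 50% in the replicate tests, limit read from the data, passing the limit was not always enough; inconclusive = probably only some replicates passing the limit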;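 note: agonist challenge used bursicon conditioned medium at about half maximal strength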
# CF NFkB block: inhibitors of PAF-induced NF-kB signaling, primary screen, cell-based, GFP fluorescence, uHTS. hit rate 0.86% among 360,000. KKLEB NF-kB-GFP reporter, GFP fluorescence overnight. AID 588850, 2011. inhibition, % at 5 µM;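 active = at least 50% inhibition at 5 µM, scaled per plate between neutral and stimulator controls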;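 note: PAF is a Pseudomonas aeruginosa culture filtrate used as stimulus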
# KKLEB cytotox: cytotoxicity in KKLEB CF airway cells, primary screen, cytotoxicity control for CF NF-kB inhibitor project, cell-based, uHTS, fluorescence assay plates | activity change (cytotoxicity), % at 5 µM | KKLEB CF airway cells viability, ATPlite luminescence, overnight; hits give low values; cells stimulated with P. aeruginosa culture filtrate | hit rate 0.36% among 360,000;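 active = corrected activity change at or below -50% at 5 µM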
# PAX8 reporter: inhibitors of PAX8-driven TPO luciferase reporter, primary screen, RMG-I cells, single concentration. SteadyGlo, 24 h. inhibition, % at 12.6 µM. hit rate 1.2% among 360,000. AID 652154, 2013;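 active = mean replicate inhibition at least 60% with every replicate also reaching 60%; inconclusive = only one of the two criteria is met; inactive = mean below 60% and not all replicates reaching 60%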;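 note: luciferase light reporting Pax8 driven TPO promoter activity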
# EWS-Fli block: EWS/Fli-driven NR0B1 reporter inhibitors, primary screen, A673 cells, NR0B1 luciferase, luminescence, MLPCN library | viability-normalised | hit rate 0.67% among 350,000 | inhibition, % at 12.6 µM;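 active = mean inhibition of at least 50% after viability correction, with every replicate also passing that limit; inconclusive = mean reaches 50% but only one of two replicates passes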;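 note: firefly luciferase signal divided by Alamar Blue viability fluorescence both relative to DMSO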
# A number is an active result; 0 = inactive; ? = inconclusive; - = not tested or not shown.
SMILES,Shn3 3UTR inh,LGR2 antag,CF NFkB block,KKLEB cytotox,PAX8 reporter,EWS-Fli block
Cc1noc(C)c1NC(=O)N[C@@H]1CC[C@H](CC(=O)NCc2ccc(Cl)c(Cl)c2)O[C@H]1CO,-,0,-,-,0,0
CC(C)C[C@@H](CN1CCC[C@@H]1CN1C(=O)C(=O)NC[C@@H]1Cc1ccccc1)N1C[C@H](Cc2ccc(O)cc2)N(CC2CCCCC2)C(=O)C1=O,0,0,0,0,0,0
COc1cc(/C=C/c2cc[n+](C)cc2)ccc1OCC(=O)Nc1ccc(Cl)c(Cl)c1,0,0,0,0,110,0
Cc1cccc(C)c1NC(=O)CN(C)C(=O)c1cc(S(=O)(=O)N(C)C)ccc1N1CCCC1,87,0,0,0,0,0
Nc1ccccc1C#CC(=O)c1ccccc1,99,0,89,-85,0,67
CC(C)=NOc1cc(NC(=O)CCl)cc([N+](=O)[O-])c1,0,0,79,-57,0,0
O=C(Nc1ccccc1C(=O)Nc1nnc(C(F)(F)F)s1)c1ccccc1,0,0,0,-53,0,0
CC(C)(C)c1ccc(-c2noc(CCC(=O)Nc3cccnc3)n2)cc1,0,0,0,0,87,0
CO[C@@H]1CN(C)C(=O)c2ccc(NS(=O)(=O)c3cn(C)cn3)cc2OC[C@@H](C)N(CCC(F)(F)F)C[C@H]1C,-,0,-,-,0,0
C[C@@H]1CCCCO[C@@H](CN(C)C(=O)Nc2ccccc2)[C@H](C)CN([C@@H](C)CO)C(=O)c2cc(NC(=O)Nc3ccc(F)cc3)ccc2O1,-,0,-,-,0,0
C[C@@H]1CN([C@@H](C)CO)C(=O)Cc2cc(NC(=O)Nc3ccc(F)cc3)ccc2O[C@@H]1CN(C)Cc1ccc(C(=O)O)cc1,-,0,-,-,0,0
COc1ccc2c3c([nH]c2c1)[C@@H](CO)N(C(=O)C1CCCC1)CC31CN(Cc2nccs2)C1,-,0,-,-,0,0
C[C@H](O)[C@H](O)[C@H]1CNc2nc(N)[nH]c(=O)c2N1,0,0,0,0,0,0
CC(=O)N1CCCCN2[C@H](CO)[C@H](c3ccc(-c4cccc(C)c4)cc3)[C@@H]2C1,-,55,-,-,0,0
CNS(=O)(=O)c1cccc(C(=O)OCc2cc(C(C)=O)ccc2OC)c1,81.8,0,0,0,0,0
COc1cc(/C=C2\CCC(C3CCCC3)C2=O)cc(OC)c1OC (centres undefined),0,0,0,0,0,0
CC(NC(=O)/C(C#N)=C/c1ccc([N+](=O)[O-])o1)c1ccccc1 (centres undefined),94,0,0,0,0,69
COCc1cn(CC[C@H]2CC[C@H](NC(=O)c3ccccc3)[C@@H](CO)O2)nn1,-,0,-,-,0,0
C[C@]12C(=O)N(c3ccc(C(F)(F)F)cc3)C(=O)N1[C@H]1c3ccccc3OC[C@@H]1[C@H]2c1ccccc1,0,0,60,0,0,0
O=C(N/N=C/c1c(O)ccc2ccccc12)c1cccnc1,0,0,0,0,70,0
C[C@@H]1CN([C@@H](C)CO)C(=O)Cc2cc(NS(=O)(=O)c3ccccc3)ccc2O[C@@H]1CN(C)Cc1ccc(C(F)(F)F)cc1,-,0,-,-,0,-
Cc1nc(=S)c2c([nH]1)-c1ccccc1CC21CCCCC1,0,0,0,0,0,54.4
CN1CCN(C(=O)C[C@H]2C[C@H]3c4cc(NC(=O)Nc5ccccc5)ccc4O[C@H]3[C@H](CO)O2)CC1,-,0,-,-,0,0
C[C@@H]1CN([C@H](C)CO)C(=O)c2cc(NC(=O)Nc3cccc4ccccc34)ccc2O[C@@H](C)CCCCO[C@H]1CN(C)Cc1ccccc1,-,0,-,-,0,74.1
C[C@H](CO)N1C[C@H](C)[C@H](CN(C)C(=O)Nc2ccc(-c3cccs3)cc2)OCc2cnnn2CCCC1=O,0,0,0,0,72,0
SMILES,Shn3 3UTR inh,LGR2 antag,CF NFkB block,KKLEB cytotox,PAX8 reporter,EWS-Fli block
C[C@H](CO)N1C[C@H](C)[C@@H](CN(C)C(=O)Nc2ccc(F)cc2)Oc2cc(C#CC3(O)CCCC3)ccc2S1(=O)=O,-,0,-,-,-,0
C[C@@H]1NC(=O)N[C@@H]1CCCCCC(=O)O,0,0,0,-64,0,0
S=c1[nH]nc(C2CCCCC2)n1/N=C/c1ccncc1,0,0,85,0,0,0
CN(C)C(=O)c1ccc(-c2ccc([C@H]3[C@@H](C#N)N(C(=O)C4CCCC4)[C@H]3CO)cc2)cc1,-,0,-,-,0,0
CCCC(=O)N1CC2(C1)CN(C(=O)C1CCC1)[C@@H](CO)c1[nH]c3cc(OC)ccc3c12,-,0,-,-,0,0
C[C@@H]1CCCCO[C@@H](CN(C)Cc2ccc(C(F)(F)F)cc2)[C@H](C)CN([C@H](C)CO)C(=O)c2cc(NS(=O)(=O)c3ccccc3)ccc2O1,-,0,-,-,92.0,0
NC(=O)[C@H]1[C@@H]2C(=O)O[C@@H](c3ccccc3)[C@@H](c3ccccc3)N2[C@@H](c2ccccc2OCCO)[C@]12C(=O)Nc1ccc(C#CC3(O)CCCCCC3)cc12,-,-,-,-,103.1,0
